# Results: PubChem BioAssay
# The source made the active and inactive calls. How the calls were made is not given here.
# Biological target: Pantothenate synthetase (Mycobacterium tuberculosis (strain ATCC 25618 / H37Rv)) (UniProt P9WIL5)
# Experiment: Recombinant Mtb pantothenate synthetase (PanC) inhibitors, coupled enzyme, confirmatory (AID 375);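 further: 0% = full reaction with vehicle and 100% = no enzyme background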
# Conditions: coupled enzyme assay; at 10 µM, hits give high values
# Sequence of Pantothenate synthetase (Mycobacterium tuberculosis (strain ATCC 25618 / H37Rv)) (P9WIL5 whole entry, looked up): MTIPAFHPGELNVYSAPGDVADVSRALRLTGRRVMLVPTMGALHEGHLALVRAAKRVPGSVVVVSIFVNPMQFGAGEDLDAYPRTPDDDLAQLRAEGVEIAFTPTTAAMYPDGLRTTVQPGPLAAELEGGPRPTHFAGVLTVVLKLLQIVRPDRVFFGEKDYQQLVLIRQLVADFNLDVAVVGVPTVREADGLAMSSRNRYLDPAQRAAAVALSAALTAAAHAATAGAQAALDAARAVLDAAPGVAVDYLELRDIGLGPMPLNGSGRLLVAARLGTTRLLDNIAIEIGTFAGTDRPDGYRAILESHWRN
row,Structure (SMILES),inhibition
1,O=S(=O)(NCC1CCCO1)c1cccc(C(F)(F)F)c1 (stereo not given),0% (inactive)
2,O=C(Nc1ccc(Cl)cc1C(=O)O)c1ccc2c(c1)C(=O)N(Cc1ccco1)C2=O,0% (inactive)
3,Oc1ccc(N2CCN(C(c3ccncc3)c3nnnn3C3CCCC3)CC2)cc1 (stereo not given),11% (inactive)
4,COc1ccc(C(=O)c2ccc(OC)c(N)c2)cc1N,0% (inactive)
5,CC1(C)CN=C(N2CCN(c3ncnc4sc5c(c34)CCCC5)CC2)S1,0% (inactive)
6,COc1cc(-c2nnc(SCc3c(F)cccc3Cl)o2)cc(OC)c1OC,0% (inactive)
7,O=c1c2ccccc2nc2n1CCN2,0% (inactive)
8,C=CCn1c(COc2ccccc2)nnc1SCC(=O)C(C)(C)C,0% (inactive)
9,CCCCOc1ccc(C(=O)Nn2cnnc2)cc1,1% (inactive)
10,O=C(Nc1ccccc1C(=O)O)c1cccc(NC(=O)c2ccc(Br)o2)c1,0% (inactive)
11,Cc1ccc2cc3cc(C(=O)N4CC(C)CC(C)C4)oc3nc2c1 (stereo not given),3% (inactive)
12,Cc1csc(SCC(=O)NC(=O)NCc2ccccc2)n1,9% (inactive)
13,CC(NS(=O)(=O)c1ccc(F)cc1)C(c1cccs1)N1CCN(C)CC1 (stereo not given),0% (inactive)
14,Cc1onc(-c2ccccc2Cl)c1C(=O)NCCn1c(C)cc2ccccc21,8% (inactive)
15,CCN(CC)CCNC(=O)c1cc(Cl)c(N)cc1OC,0% (inactive)
16,Cc1cc(=O)oc2ccc(OCC(=O)N(Cc3ccc(F)cc3)Cc3ccco3)cc12,0% (inactive)
17,CCOC(=O)CCC(=O)O[C@H]1[C@H](O[C@@H]2[C@@H](C)[C@H](O[C@H]3C[C@@](C)(OC)[C@@H](O)[C@H](C)O3)[C@@H](C)C(=O)O[C@H](CC)[C@@](C)(O)[C@H](O)[C@@H](C)C(=O)[C@H](C)C[C@@]2(C)O)O[C@H](C)C[C@@H]1N(C)C,0% (inactive)
18,CCN(CC)S(=O)(=O)c1cccc(-c2nnc(SCCOc3ccccc3C)o2)c1,1% (inactive)
19,Nc1ccc(S(=O)(=O)c2ccc(N)cc2)cc1,0% (inactive)
20,C=CCOc1ccc(/C(O)=C2\C(=O)C(=O)N(CCOC)C2c2cccnc2)cc1 (stereo not given),0% (inactive)

row,Structure (SMILES),inhibition
1,Cn1c(=O)cc(OCCCC(=O)N2CCCCC2)c2ccccc21,0% (inactive)
2,CCOC(=O)N1CCC(NC(=O)C2CCCN2C(=O)OCc2ccccc2)CC1 (stereo not given),5% (inactive)
3,Cc1ccccc1-n1c(=O)c2ccccc2n2nnnc12,0% (inactive)
4,CN1CCN(c2ncnc3c2cnn3-c2ccc(Cl)cc2)CC1,1% (inactive)
5,CCCCc1ccc(NC(=O)C2CCCO2)cc1 (stereo not given),0% (inactive)
6,CCN(CC)S(=O)(=O)c1ccc(C(=O)N2CCN=C2SCc2cccnc2)cc1,0% (inactive)
7,O=C(Nn1cnnc1)C1Cc2ccccc2CN1S(=O)(=O)c1ccc(F)cc1 (stereo not given),0% (inactive)
8,O=C(Nc1ccccc1C(=O)N1CCOCC1)c1ccncc1,0% (inactive)
9,COc1ccc(Cn2nnnc2C(c2ccccc2OC)N2CCC(C(N)=O)CC2)cc1 (stereo not given),0% (inactive)
10,Fc1ccc(-n2c(Cc3ccccc3)nnc2SCc2nc(-c3cccs3)no2)cc1,0% (inactive)
11,CC1(C)OC(=O)C(=CNc2ccccc2F)C(=O)O1,0% (inactive)
12,COC(=O)CCCCCNc1ccc(C(=O)OC)cc1N,0% (inactive)
13,CC1CN(C(=O)c2scc3c2OCCO3)CC(C)O1 (stereo not given),2% (inactive)
14,COC(=O)CN(c1ccc2c(c1)OCO2)S(C)(=O)=O,4% (inactive)
15,CC(C)(C)n1ncc2c(=O)n(CC(=O)NCc3ccco3)cnc21,11% (inactive)
16,COc1ccccc1-n1c(SCC(N)=O)nnc1-c1ccccc1,0% (inactive)
17,CC(=O)OC1c2ccccc2C(=O)N1c1ccccc1C (stereo not given),1% (inactive)
18,O=c1nc(N2CCCC2)nc(Nc2ccccc2)[nH]1,0% (inactive)
19,COC(=O)Cn1cnc2c(nnn2-c2ccc(C)cc2)c1=O,0% (inactive)
20,CCC(C)(NC(=O)CNC(C)=O)C(=O)NC1CCCCC1 (stereo not given),0% (inactive)
